NPC1 promoter act: NPC1 promoter activation; Huh7 NPC1 promoter luciferase reporter, 24 h; Potency, µM (titrated, usually from 9.22 µM), without a hit: top-dose activation, actives largely listed as activators; hit rate 2.4% among 320,000; also: % of control where 0% means no effect; nearly all actives have a fitted effect of over 60% in size
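Readout is luciferase luminescence, reflecting NPC1 promoter activation in stably transfected Huh7 cells after 24 h compound exposure at 37 °C in reduced-serum medium with 10% FBS.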
Rab9 prom act: activates the Rab9 promoter. Huh7 Rab9 promoter-luciferase reporter, luminescence, 24 h. Potency, µM (series often up to 9.22 µM), inactives show top-dose activation, negative = inhibition, hits mostly activators. hit rate 2.8% among 320,000. AID 485297; also: % of control where 0% means no effect; nearly all actives have a fitted effect of over 60% in size
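Steps: seed 1500 Huh7 Rab9-luc cells per well, rest 2 h at 37 °C; add compound in DMSO; incubate 24 h; add luciferase reagent, 10 min ambient; read luminescence.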
SMN2 splice up: SMN2 splice variant enhancement; HEK293 SMN2-luciferase splicing reporter, luminescence, 30-36 h; Potency, µM (top dose mostly 46.1 µM), for the others: at the highest dose activity change, positive = activation, actives largely listed as activators; hit rate 2.8% among 210,000; also: % of control where 0% means no effect; nearly all actives have a fitted effect of over 55% in size
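HEK293 cells carry an SMN2 […]–luciferase reporter in which exon 7 inclusion puts luciferase in frame. Cells were plated 10-12 h before compound addition, then incubated 30-36 h at 37C. ONE-Glo luminescence was read; sodium butyrate at 4.5 mM final served as control.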
ELG1 genotox: inducers of genotoxicity in HEK293T ELG1-luciferase cells. HEK293T ELG1-luciferase reporter, luminescence, 16 h. AID 504466. Potency, µM (titrated, usually from 46 µM), for the others: at the top dose activity change, positive = activation, hits mostly activators. hit rate 1.3% among 330,000; also: % of control where 0% means no effect; nearly all actives have a fitted effect of over 60% in size
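Quantitative HTS format in 1536-well plates. HEK293T ELG1-luciferase reporter cells receive test compound and are incubated 16 hr at 37 °C, 5% CO2; ONE-Glo added, 30 min room temperature, then luminescence read.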
KinaseGlo FLuc: blocks Kinase-Glo luciferase, a counter-screen artifact. Potency, µM (titrated, usually from 38.3 µM), for the others: at the top dose activity change, negative = inhibition, actives largely listed as inhibitors. AID 1379. hit rate 0.28% among 200,000. Kinase-Glo luciferase, ATP luminescence, 8 min; also: % is scaled to controls: 0 for no effect and ±100 for the full control effect; nearly all actives have a fitted effect of over 60% in size
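Kinase-Glo luciferase light output from ATP and luciferin was measured with 10 uM ATP, within the enzyme's linear range. Buffer: 50 mM imidazole pH 7.2, 50 mM KCl, 7 mM MgCl2, 0.01% Tween 20, 0.05% BSA; luminescence read after 8 min at ambient temperature.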
FLuc modulator: inhibits or activates purified firefly luciferase, miR-21 counter-screen; P08659; Potency, µM (highest dose often 57.5 µM), inactives show at the top dose activity change, negative = inhibition, most hits filed as inhibitors; purified FLuc, Km substrates, luminescence inhibition; hit rate 6.9% among 360,000; AID 588342;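 also: plate controls were vehicle for no effect and reference inhibitor for full effect; nearly all actives have a fitted effect of over 55% in size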
Target sequence (P08659 whole entry, looked up): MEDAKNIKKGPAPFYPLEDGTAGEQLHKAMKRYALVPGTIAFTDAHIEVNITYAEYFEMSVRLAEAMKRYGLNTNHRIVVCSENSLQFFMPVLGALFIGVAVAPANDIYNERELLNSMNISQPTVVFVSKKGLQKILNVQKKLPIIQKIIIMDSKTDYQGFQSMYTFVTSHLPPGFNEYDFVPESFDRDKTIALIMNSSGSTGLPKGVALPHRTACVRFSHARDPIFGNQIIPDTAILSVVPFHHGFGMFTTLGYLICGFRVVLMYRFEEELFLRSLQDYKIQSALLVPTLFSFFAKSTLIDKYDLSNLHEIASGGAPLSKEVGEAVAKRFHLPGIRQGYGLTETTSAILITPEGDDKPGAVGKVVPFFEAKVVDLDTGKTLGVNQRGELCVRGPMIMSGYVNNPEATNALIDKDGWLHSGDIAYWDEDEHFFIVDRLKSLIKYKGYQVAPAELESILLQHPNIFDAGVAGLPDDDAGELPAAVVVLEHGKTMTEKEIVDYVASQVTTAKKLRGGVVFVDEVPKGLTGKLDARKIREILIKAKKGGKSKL
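Biochemical qHTS of compounds, final roughly 60 µM downward over six points, against 10 nM purified firefly luciferase using Km concentrations of substrates (10 uM D-luciferin, 10 uM ATP) in Tris acetate pH 7.5 buffer; luminescence output.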
Starred values were filed as active, the others as inactive; ? = inconclusive; nt = no result given; [ ] = another dose, or the depositor's remark. Only some compounds are listed: those with a hit (about 7.3% of all), similar ones and a draw of the others. Calls follow the shape of the dose curve; as a rule, active = well fitted curve in the direction sought with a large enough effect; inconclusive = small, poorly fitted or top-dose-only effect, or another doubt; inactive = no such curve, though single readings can be large; an effect the other way counts as inactive or inconclusive. Potency is read from the fitted curve at half-maximal effect.

SMILES	NPC1 promoter act	Rab9 prom act	SMN2 splice up	ELG1 genotox	KinaseGlo FLuc	FLuc modulator
Cn1ccnc1SCC(=O)Nc1ccc2nc(SCC(=O)NC3CC3)sc2c1	?	?	18%	13µM*	-8%	19µM*
CCOc1ccc(CCNC(=O)c2sc3ncccc3c2-n2cccc2)cc1OCC	nt	nt	nt	nt	nt	-6%
CCCc1cc(C(=O)Nc2c(C)nn(Cc3c(Cl)cccc3Cl)c2C)no1	nt	nt	?	nt	nt	4%
Cc1ccc(NCc2nc3ccccc3n2C)c(C)c1	0.63µM*	0.71µM*	nt	1µM*	nt	0.34µM*
Brc1ccc(-c2nnc(-c3ccccc3Br)o2)cc1	1.1µM*	0.71µM*	14µM*	2.9µM*	-18%	1.3µM*
COc1ccc(OC)c(/C=C/c2nc3ccccc3[nH]c2=O)c1	7%	6%	nt	8%	nt	-11%
Cc1cc(C=O)c(C)n1-c1sc2c(c1C(=O)O)CCCC2	-5%	-4%	-3%	1%	-1%	1%
CC(=O)CC(=O)Nc1ccccc1	nt	nt	4%	nt	nt	nt
COc1ccc(/C=N/Nc2nc(C)nc(N)n2)cc1	13%	23%	nt	12%	nt	17µM*
CCOC(=O)c1cc(-c2ccccc2)nc2nc(N3CCCCC3)sc12	-3%	-7%	5%	-5%	0%	-13%
Cc1ccc(C(=O)Cn2cnc3ccccc3c2=O)cc1C	nt	nt	?	nt	-3%	19µM*
CCN(CC)S(=O)(=O)c1ccc2oc(Nc3ccccc3)nc2c1	?	?	nt	?	nt	15µM*
Cc1cccc2nc(COc3ccc4ccccc4c3Br)cn12	3.5µM*	3.2µM*	nt	?	nt	2.4µM*
Cc1onc(-c2ccccc2)c1C(=O)Nc1sc2c(c1C#N)CCC(C)C2 (stereo not drawn)	0%	-3%	-14%	-6%	2%	?
CC(=O)Nc1sc(N/N=C\c2ccco2)nc1-c1cccs1	-2%	16%	-11%	2%	2%	17µM*
O=[N+]([O-])c1ccc(Sc2cccc[n+]2[O-])c2nonc12	-38%	-48%	nt	-20%	nt	4.8µM*
COc1cccc(NC(=O)CSc2nc(=O)n(Cc3cccnc3)c3c2CCC3)c1	nt	nt	nt	nt	nt	-2%
CC1(C)CC(=O)c2c(O)cc(OCc3ccc([N+](=O)[O-])cc3)cc2O1	2.5µM*	3.5µM*	16%	?	-3%	4.8µM*
CCC1CN(C(=O)Nc2ccccc2C(F)(F)F)c2ccccc2S1 (stereo not drawn)	nt	nt	nt	nt	nt	-3%
CCc1ccc(/C=N/N2CCN(c3ccccn3)CC2)cc1	?	27%	nt	10%	nt	?
O=C(CSc1nc2c([nH]c3ccccc32)c(=O)n1-c1ccc(Cl)cc1)N1CCOCC1	nt	nt	nt	nt	nt	1%
Cc1cc(C)c2nc(N(CCCN(C)C)C(=O)C3=COCCO3)sc2c1	-5%	3%	nt	11%	nt	3%
CC(C)n1c(O)c(/C=C2\C=Nc3ccccc32)sc1=Nc1ccccc1	-5%	0%	-15%	-1%	-1%	-2%
CN(C)c1ccc(CNC(=O)CN2C(=O)CCn3nc(-c4cn(C)c5ccccc45)cc32)cc1	nt	nt	nt	nt	nt	-2%
O=C(O)c1ccc(N/N=C/c2cccc3cccnc23)cc1	0.32µM*	0.28µM*	nt	?	nt	0.76µM*
SMILES	NPC1 promoter act	Rab9 prom act	SMN2 splice up	ELG1 genotox	KinaseGlo FLuc	FLuc modulator
COc1ccc(-c2cc(C(F)(F)F)nc(SCC(=O)N3CCCCC3)n2)cc1	nt	nt	8%	nt	nt	-3%
Oc1c(Br)cc(Br)c(/C=N/n2c(-c3ccccc3)n[nH]c2=S)c1Br	-2%	-3%	nt	-3%	nt	-27%
CCOC(=O)CC(=O)CSc1nc2c(cc1C#N)CCCCC2	21%	?	?	7.1µM*	-2%	9.5µM*
O=C(c1ccc(F)cc1)c1cc2ccc(O)cc2oc1=O	28%	15%	nt	?	nt	15µM*
CC(=O)Nc1ccc(S(=O)(=O)Nc2cccc(-c3csc(C)n3)c2)cc1	-6%	-10%	nt	-5%	0%	-8%
Cn1c(CN2CCOCC2)nc2cc(NC(=O)c3ccc(F)cc3)ccc21	-3%	-3%	nt	-6%	3%	4%[2.3 µM]
COc1ccc(NC(=O)c2cc(-c3ccc(F)cc3)no2)cc1OC	nt	nt	nt	nt	nt	-6%
COc1ccc(/C=C2\SC(=S)N(CCCC(=O)N3CCCCC3CCO)C2=O)cc1 (stereo not drawn)	-17%	-12%	nt	-14%	nt	17µM*
CCn1c(C)nc2cc(C(=O)N/N=C/c3ccccc3)ccc21	3.2µM*	3.5µM*	18µM*	9.2µM*	0%	21µM*
Cc1ccccc1C(=O)Nc1sc2c(c1C(=O)O)CCC2	-1%	-13%	5%	-5%	-7%	19µM*
Cc1ccc(-n2ncc3c(N(CCO)Cc4ccccc4)ncnc32)cc1	nt	nt	nt	nt	nt	11µM*
CSc1ccc(C2N=C(c3ccccc3)NO2)cc1 (stereo not drawn)	1.3µM*	1.8µM*	nt	?	nt	8.5µM*
O=C(COc1ccc(Br)cc1)c1ccc2c(c1)CCCC2	16%	12%	-8%	5%	-5%	?
CC(C)COc1cccc(-c2cc(C(=O)N/N=C/c3ccncc3)c3ccccc3n2)c1	-4%	-3%	nt	-8%	nt	0.95µM*
COC(=O)c1ccc(COc2ccc(/C=N/Nc3cccc(C(=O)O)c3)cc2)cc1	0.71µM*	0.4µM*	nt	?	nt	2.7µM*
CCOC(=O)c1ccc(NC(=O)CC2C(=O)N(c3cccc(OC)c3)C(=O)N2Cc2cccnc2)cc1 (stereo not drawn)	nt	nt	nt	nt	nt	-17%
Cc1ccc(CN2CCN(CCC(C)C)C(CCO)C2)s1 (stereo not drawn)	-3%	-3%	nt	2%	0%	-1%
COc1ccc(C(=O)/C=C/Nc2cccc(O)c2)cc1	2%	?	?	1.5µM*	?	0.38µM*
Nc1nc(N)c(N=O)c(OCC2CCCCC2)n1	0%[46.1 µM]	-15%[46.1 µM]	nt	18µM*	nt	?
CC(=O)Nc1ccc(NC(=O)c2oc3cc(C)c(C)cc3c2C)cc1	-1%	-5%	-15%	?	2%	-4%
O=c1cc(O)c2sc3nc4c(c(C(F)(F)F)c3c2[nH]1)CCCCC4	-2%	5%	nt	2%	nt	17µM*
COc1cccc2c1Oc1ncccc1N(C(=O)CCC(=O)NCc1ccc(OC(C)C)cc1)C2	nt	nt	nt	nt	nt	-8%
COc1ccc(/C(C)=N/Nc2ccc(C(=O)O)cc2)cc1OC	0.63µM*	1.3µM*	?	?	2%	6.7µM*
C/C(=N\Nc1nc2c(s1)CCCC2)c1ccc(Cl)cc1	-2%	19%	-22%	?	0%	19µM*
CCN(CC)c1ccc(NS(=O)(=O)c2cc3[nH]c(=O)c(=O)[nH]c3cc2C)c(C)c1	nt	nt	nt	nt	nt	-4%
CCc1ccc(/C=N/Nc2ncnc3nc[nH]c23)cc1	2.8µM*	1.3µM*	nt	7.3µM*	nt	3µM*
Fc1cccc(/C=N/N=C/c2cccc(F)c2)c1	?	?	13%	?	-5%	2.7µM*

Assay outcomes deposited in PubChem BioAssay by National Center for Advancing Translational Sciences (NCATS).
